Assay results published in PubChem BioAssay AID1159580 (chemical genetic matrix, 2015).
About 2,000 (36%) of roughly 5,500 compounds were called active. Roughly 18% stayed inconclusive and do not appear here. Cut-off read from the data, not from the text of the source: active = normalized growth mostly below about 0.91 (no sharp cut-off); inconclusive = no clear call, values can overlap the other calls; inactive = mostly above about 0.92. This is one part of the list.

Experiment: chemical genetic growth profiling, strain panel (AID 1159580);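 note: tested at 20 µM; growth read once vehicle control cultures reached saturation at 30 °C; 1 = growth at the plate median or of vehicle wells; lower values mean less growth of the strain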
Details: S. cerevisiae deletion strains, growth OD

Measured: normalized growth

C[C@H]1CC2C3CCC4=CC(=O)C=C[C@]4(C)[C@@]3(Cl)[C@@H](O)C[C@]2(C)[C@@]1(O)C(=O)CO (stereo partly drawn)
inactive: locus YAL013W, strain DEP1, hits give low values 0.982 | locus YAL040C, strain CLN3, hits give low values 1.03 | locus YCL061C, strain MRC1 (second series), hits give low values 1.01 | locus YER002W, strain NOP16, hits give low values 0.997 | locus YGR078C, strain PAC10, hits give low values 0.989 | locus YGR229C, strain SMI1, hits give low values 0.994 | locus YJR075W, strain HOC1, hits give low values 1.01 | locus YMR263W, strain SAP30, hits give low values 1.01 | locus YNL153C, strain GIM3, hits give low values 0.981 | locus YNL175C, strain NOP13, hits give low values 0.994 | locus YNL197C, strain WHI3, hits give low values 0.934 | locus YNL224C, strain SQS1, hits give low values 0.967 | locus YOR083W, strain WHI5 (second series), hits give low values 0.954
